# Results: the supplement of paper PMC5940239
# A number with no mark means an inactive call.
# Test system: Madurella mycetomatis MM55
# Assay: percent growth relative to solvent control; higher = less inhibition, active = 20 or less
# Conditions: 100 µM; 7 days
row,SMILES,percent growth [%]
1,CN(C(=O)c1cc2c(-c3cncnc3)cccc2[nH]1)c1ccccc1,51.3
2,N#Cc1ccc(-c2ccc(OCC(N)=O)cc2)cc1,96.5
3,COc1cc(NC(=O)Cc2nn(C)c(=O)c3ccccc23)ccc1Cl,116
4,CCOC(=O)NC(=O)c1ccsc1NC(=O)c1nc2ccccc2s1,78.6
5,CC1COC2(CCN(c3nc(=O)c4cc(C(F)(F)F)cc([N+](=O)[O-])c4s3)CC2)O1 (stereo unspecified),79.4
6,COc1cc(C2=NCCN2)ccc1-c1cn(-c2cccc(C3=NCCN3)c2)nn1,61
7,O=C(Nc1cnc2ccccc2c1)c1cccc(-n2cnnn2)c1,94.2
8,FC(F)(F)c1nnc2ccc(Cl)nn12,116
9,Cc1ccc(NC(=O)c2cc(S(=O)(=O)NC(C)(C)C)ccc2C)nc1,78.4
10,COc1ccc(C2(C(=O)Nc3ccc(Br)cc3)CCCC2)cc1,56.2
11,Cc1ccc(NC(=O)c2nc[nH]c2C(=O)Nc2nc3ccccc3[nH]2)c(C)c1,147
12,COCC(C)NC(=O)CSc1ncnc2sc(-c3ccccc3)cc12 (stereo unspecified),64.9
13,COc1cccc(CC(=O)N2CCC(n3c(C)nc4ccc(F)cc43)CC2)c1,118
14,Cc1cnc(CCNC(=O)c2cc(-c3ccc(Cl)cc3)cs2)[nH]1,94.3
15,CCc1ccc([C@@H]2C[C@H](C(F)(F)F)n3ncc(C(=O)NCc4ccc(OC)cc4)c3N2)cc1,60.8
16,Cc1ccc(Oc2ccc(NC(=O)CNc3ccccc3N3CCCC3=O)cc2)cc1,107
